Data taken from the supplement of paper PMC10849652.
Targets with a hit are over-represented here; the source holds about 7,900 in all. About 0.6% of all pairs of compound and target were hits. A number with no mark means an inactive call.

Assays:
Test in all cases: log2 fold change, soluble protein after heating vs DMSO (PISA); higher = thermal stabilisation; K562 cells, 10 uM, 30 min; active = over 0.2 and 3.5 SD of the protein, either way, in both replicates (recomputed)
[1] = compound: C1=CC=C(C=C1)[C@H](COC2=CC3=C(C=C2)NC(=O)N3)NC(=O)C4=CC=CN(C4=O)CC5=CC(=C(C=C5)F)F
Outline: (§1)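 K562 cells (2×10^6 cells/mL) were treated with 10 μM compound for 30 min, and aliquots were heated for 3 min over 48°C-58°C. Pooled aliquots were extracted in PBS with 0.5% NP-40 at 4°C, and the supernatant after 21,000xg for 90 min was measured by TMTpro 16plex LC-MS/MS with channel sums equalised. Reported thermal stability, relative to control samples and from duplicates, is a log2 fold change.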

[2] = compound: CC1=C(SC2=C1C(=N[C@H](C3=NN=C(N32)C)CC(=O)N)C4=CC=C(C=C4)Cl)C
Outline: as §1

[3] = compound: CC1=C2C(=CC=C1)N=C(N(C2=O)C3=CC=CC=C3C)CN4C=NC5=C(N=CN=C54)N
Outline: as §1

[4] = compound: Cc1sc2c(c1C)C(c1ccc(Cl)cc1)=N[C@@H](CC(=O)OC(C)(C)C)c1nnc(C)n1-2
Outline: as §1

[5] = compound: c1ccc([C@@H]2C[C@H]2NC2CCNCC2)cc1
Outline: as §1

UniProt Q9H4L7, sequence (Q9H4L7 whole entry, looked up): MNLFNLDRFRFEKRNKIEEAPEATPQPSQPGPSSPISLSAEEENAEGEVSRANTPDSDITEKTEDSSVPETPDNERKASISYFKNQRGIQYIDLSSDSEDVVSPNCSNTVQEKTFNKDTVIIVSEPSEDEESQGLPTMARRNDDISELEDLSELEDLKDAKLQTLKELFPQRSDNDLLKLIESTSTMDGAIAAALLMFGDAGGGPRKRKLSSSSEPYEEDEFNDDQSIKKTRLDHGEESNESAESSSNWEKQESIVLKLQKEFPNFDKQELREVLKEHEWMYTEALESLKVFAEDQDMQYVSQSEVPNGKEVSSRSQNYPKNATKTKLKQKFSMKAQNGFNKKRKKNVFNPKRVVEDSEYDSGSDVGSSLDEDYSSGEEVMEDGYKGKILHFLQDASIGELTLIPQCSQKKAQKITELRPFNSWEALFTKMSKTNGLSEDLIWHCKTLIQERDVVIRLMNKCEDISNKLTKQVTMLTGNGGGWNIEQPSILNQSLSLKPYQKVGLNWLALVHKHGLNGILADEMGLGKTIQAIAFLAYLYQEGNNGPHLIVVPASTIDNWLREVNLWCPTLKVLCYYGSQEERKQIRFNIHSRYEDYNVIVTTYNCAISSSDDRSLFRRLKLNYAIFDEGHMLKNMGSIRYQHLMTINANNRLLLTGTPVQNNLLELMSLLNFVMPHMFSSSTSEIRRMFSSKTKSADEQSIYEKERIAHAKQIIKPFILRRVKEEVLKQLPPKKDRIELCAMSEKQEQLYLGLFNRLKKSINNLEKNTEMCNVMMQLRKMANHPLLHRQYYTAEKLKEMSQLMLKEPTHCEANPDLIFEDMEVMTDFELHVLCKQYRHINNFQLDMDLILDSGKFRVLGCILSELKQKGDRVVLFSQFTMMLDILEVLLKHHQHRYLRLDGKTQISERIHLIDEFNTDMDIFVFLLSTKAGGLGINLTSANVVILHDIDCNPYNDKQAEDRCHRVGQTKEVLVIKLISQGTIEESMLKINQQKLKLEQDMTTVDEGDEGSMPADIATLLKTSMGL
UniProt Q6P1M0, sequence (Q6P1M0 whole entry, looked up): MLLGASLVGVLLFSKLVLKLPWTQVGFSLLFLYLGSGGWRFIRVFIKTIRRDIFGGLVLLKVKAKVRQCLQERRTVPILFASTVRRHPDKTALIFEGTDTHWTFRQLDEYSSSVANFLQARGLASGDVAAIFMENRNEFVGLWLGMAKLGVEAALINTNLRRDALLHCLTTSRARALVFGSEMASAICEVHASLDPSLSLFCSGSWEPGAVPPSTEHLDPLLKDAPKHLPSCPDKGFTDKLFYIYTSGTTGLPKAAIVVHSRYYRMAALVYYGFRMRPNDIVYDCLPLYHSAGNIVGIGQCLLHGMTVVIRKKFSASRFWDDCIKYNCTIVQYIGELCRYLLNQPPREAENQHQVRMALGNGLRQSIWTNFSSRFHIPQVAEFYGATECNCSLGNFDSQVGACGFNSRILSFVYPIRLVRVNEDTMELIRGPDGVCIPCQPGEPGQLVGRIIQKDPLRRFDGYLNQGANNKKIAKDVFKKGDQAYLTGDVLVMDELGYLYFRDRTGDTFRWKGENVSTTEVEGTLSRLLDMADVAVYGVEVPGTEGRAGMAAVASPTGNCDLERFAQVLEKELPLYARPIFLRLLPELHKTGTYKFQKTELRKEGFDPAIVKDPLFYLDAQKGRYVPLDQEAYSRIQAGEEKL
UniProt P35610, sequence (P35610 whole entry, looked up): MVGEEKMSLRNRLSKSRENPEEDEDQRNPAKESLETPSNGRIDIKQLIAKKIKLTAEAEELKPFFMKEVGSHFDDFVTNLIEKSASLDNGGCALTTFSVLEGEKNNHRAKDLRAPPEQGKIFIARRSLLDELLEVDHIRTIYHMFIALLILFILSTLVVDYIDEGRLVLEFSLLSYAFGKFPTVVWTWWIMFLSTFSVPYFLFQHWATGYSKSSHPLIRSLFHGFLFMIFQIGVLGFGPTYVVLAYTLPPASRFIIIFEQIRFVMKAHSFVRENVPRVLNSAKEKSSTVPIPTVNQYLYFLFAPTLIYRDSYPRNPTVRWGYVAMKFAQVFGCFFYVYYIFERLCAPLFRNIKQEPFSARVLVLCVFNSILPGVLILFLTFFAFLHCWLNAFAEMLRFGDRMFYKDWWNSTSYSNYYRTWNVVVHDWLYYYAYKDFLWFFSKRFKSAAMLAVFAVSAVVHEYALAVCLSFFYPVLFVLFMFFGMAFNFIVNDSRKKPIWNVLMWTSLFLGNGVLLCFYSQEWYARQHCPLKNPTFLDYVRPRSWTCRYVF
UniProt P08240, sequence (P08240 whole entry, looked up): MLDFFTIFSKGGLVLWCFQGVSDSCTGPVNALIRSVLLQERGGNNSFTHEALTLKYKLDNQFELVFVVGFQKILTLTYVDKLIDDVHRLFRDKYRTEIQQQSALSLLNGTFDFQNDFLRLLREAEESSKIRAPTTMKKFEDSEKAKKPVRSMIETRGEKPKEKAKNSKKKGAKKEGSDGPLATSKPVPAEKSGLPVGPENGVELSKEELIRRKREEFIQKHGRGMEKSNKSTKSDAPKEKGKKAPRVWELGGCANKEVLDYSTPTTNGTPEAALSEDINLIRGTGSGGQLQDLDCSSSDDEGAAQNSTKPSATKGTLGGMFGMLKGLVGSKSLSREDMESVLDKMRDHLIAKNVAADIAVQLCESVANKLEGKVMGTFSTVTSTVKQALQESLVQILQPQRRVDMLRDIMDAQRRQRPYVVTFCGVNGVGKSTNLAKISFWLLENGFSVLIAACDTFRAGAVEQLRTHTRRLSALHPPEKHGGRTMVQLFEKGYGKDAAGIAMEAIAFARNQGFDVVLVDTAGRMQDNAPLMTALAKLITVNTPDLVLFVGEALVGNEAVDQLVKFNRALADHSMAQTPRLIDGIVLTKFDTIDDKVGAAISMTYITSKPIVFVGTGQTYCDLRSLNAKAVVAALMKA
UniProt Q969G3, sequence (Q969G3 whole entry, looked up): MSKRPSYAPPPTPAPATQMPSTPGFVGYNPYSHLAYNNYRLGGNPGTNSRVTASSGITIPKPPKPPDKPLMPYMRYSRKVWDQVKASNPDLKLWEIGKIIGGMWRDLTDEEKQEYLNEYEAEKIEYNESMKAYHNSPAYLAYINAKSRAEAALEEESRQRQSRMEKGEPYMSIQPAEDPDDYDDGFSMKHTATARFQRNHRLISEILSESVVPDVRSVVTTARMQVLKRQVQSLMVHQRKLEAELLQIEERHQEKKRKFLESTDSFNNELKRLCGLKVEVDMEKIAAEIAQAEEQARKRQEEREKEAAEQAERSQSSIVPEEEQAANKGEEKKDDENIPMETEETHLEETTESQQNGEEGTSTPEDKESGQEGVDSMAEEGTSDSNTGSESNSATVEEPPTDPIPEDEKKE
UniProt Q8IWA5, sequence (Q8IWA5 whole entry, looked up): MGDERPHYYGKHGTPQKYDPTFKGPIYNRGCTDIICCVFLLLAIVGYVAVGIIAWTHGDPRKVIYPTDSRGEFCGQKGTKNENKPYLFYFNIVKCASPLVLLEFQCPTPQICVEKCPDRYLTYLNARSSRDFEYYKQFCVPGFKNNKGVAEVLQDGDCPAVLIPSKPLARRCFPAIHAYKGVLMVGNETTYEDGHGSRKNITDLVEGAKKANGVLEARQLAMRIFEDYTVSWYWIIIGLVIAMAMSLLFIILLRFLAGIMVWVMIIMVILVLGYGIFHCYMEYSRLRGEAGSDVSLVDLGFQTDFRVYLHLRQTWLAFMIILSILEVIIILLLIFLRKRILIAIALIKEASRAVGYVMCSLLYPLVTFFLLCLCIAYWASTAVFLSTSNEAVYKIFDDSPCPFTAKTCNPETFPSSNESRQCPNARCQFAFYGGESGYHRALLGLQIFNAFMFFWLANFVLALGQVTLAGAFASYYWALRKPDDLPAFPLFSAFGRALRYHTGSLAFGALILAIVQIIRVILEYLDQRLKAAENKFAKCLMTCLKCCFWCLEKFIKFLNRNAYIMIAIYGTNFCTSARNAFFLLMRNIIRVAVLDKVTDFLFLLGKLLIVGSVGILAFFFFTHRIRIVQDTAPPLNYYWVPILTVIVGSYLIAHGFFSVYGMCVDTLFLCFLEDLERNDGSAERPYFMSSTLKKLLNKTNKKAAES
UniProt P35270, sequence (P35270 whole entry, looked up): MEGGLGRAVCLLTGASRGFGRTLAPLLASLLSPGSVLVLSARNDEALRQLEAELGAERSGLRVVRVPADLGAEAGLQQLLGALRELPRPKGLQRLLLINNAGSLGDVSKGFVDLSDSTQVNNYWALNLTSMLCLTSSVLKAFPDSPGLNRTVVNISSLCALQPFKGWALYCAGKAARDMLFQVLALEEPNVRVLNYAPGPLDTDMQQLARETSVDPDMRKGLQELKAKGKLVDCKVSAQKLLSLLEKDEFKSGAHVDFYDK
UniProt Q9P016, sequence (Q9P016 whole entry, looked up): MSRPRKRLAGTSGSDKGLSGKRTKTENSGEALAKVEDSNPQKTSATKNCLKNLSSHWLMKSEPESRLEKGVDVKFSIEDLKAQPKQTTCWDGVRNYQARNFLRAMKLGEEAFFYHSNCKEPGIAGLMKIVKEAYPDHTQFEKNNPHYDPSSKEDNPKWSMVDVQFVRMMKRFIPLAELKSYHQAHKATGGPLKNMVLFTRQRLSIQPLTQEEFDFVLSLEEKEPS

| Target | log2 fold change [1] | log2 fold change [2] | log2 fold change [3] | log2 fold change [4] | log2 fold change [5] |
| --- | --- | --- | --- | --- | --- |
| SMARCE1 (UniProt Q969G3) | -0.156 | -0.002 | 0.338 | 0.111 | -0.051 |
| SLC44A2 isoform 2 (UniProt Q8IWA5) | 0.002 | 0.077 | -0.022 | -0.045 | 0.065 |
| SRPRA (UniProt P08240) | 0.001 | -0.032 | 0.031 | -0.061 | -0.038 |
| SLC27A4 (UniProt Q6P1M0) | -0.018 | 0.095 | 0.037 | -0.027 | -0.019 |
| SOAT1 (UniProt P35610) | -0.023 | 0.037 | 0.071 | 0.802 (active) | 0.001 |
| SPTBN4 (UniProt Q9H254) | -0.058 | -0.083 | 0.148 | 0.014 | -0.001 |
| SMARCAD1 isoform 2 (UniProt Q9H4L7) | -0.029 | 0.071 | 0.214 | -0.129 | 0.004 |
| SPR (UniProt P35270) | 0.026 | 0.04 | 0.031 | -0.058 | -0.105 |
| THYN1 (UniProt Q9P016) | -0.024 | 0.044 | 0.043 | 0.01 | -0.067 |
